{
  "source": "PubChem BioAssay AID1259374",
  "about": "(The Scripps Research Institute Molecular Screening Center, 2018)",
  "note": "Out of some 650,000 compounds screened, about 5,900 (0.91%) were called active. For the sample, actives were picked, then their nearest neighbours and some compounds at random. Unmarked numbers belong to inactive results. Rule as the data show it: active = inhibition above about 50%; inactive = the rest.",
  "data": [
    {"target": "Microphthalmia-associated transcription factor (Homo sapiens) (UniProt O75030)", "sequence (O75030 whole entry, looked up)": "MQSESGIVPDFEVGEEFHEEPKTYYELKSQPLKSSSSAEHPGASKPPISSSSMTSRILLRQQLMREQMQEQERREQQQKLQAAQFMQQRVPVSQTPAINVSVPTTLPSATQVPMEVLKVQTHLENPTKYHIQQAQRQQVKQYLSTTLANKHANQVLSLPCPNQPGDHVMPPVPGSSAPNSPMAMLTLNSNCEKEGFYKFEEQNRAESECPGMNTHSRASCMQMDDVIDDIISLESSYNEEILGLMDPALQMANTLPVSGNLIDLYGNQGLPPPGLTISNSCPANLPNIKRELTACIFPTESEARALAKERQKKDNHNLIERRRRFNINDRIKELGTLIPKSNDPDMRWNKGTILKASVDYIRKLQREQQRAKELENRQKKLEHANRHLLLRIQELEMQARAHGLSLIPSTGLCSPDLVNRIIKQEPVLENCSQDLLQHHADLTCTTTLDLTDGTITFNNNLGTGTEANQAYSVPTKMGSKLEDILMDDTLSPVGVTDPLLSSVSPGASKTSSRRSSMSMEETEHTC", "assay": "MITF inhibitors, primary screen, biochemical, AlphaScreen, human (AID 1259374);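 also: 0% = vehicle wells with protein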", "conditions": "AlphaScreen MITF homodimerization, bead proximity signal; at 2.6 µM; active compounds read high", "values": [
      {"smiles": "CCC1CCCCN1Cc1c(O)ccc2c(=O)c(Oc3ccc(OC)cc3)c(C(F)(F)F)oc12", "note": "(stereo not drawn)", "inhibition": "-1.92%"},
      {"smiles": "O=C1OC(c2ccc(F)cc2)=N/C1=C/c1ccc([N+](=O)[O-])cc1", "inhibition": "5.42%"},
      {"smiles": "Cn1c(N)c(C(=O)CSc2ncnc3nc[nH]c23)c(=O)n(C)c1=O", "inhibition": "10.9%"},
      {"smiles": "NS(=O)(=O)c1ccc(NSc2ccccc2[N+](=O)[O-])cc1", "inhibition": "13.8%"},
      {"smiles": "C/C(CC(=O)Nc1ccc(Cl)cc1C)=N\\NC(=O)c1ccc([N+](=O)[O-])c(Cl)c1", "inhibition": "14%"},
      {"smiles": "CCN1CCN(Cc2c(O)ccc3c2O/C(=C\\c2cc(OC)ccc2OC)C3=O)CC1", "inhibition": "-14.3%"},
      {"smiles": "O=C(NN1C(=O)c2ccccc2C1=O)c1cccc(F)c1", "inhibition": "69.1% (active)"},
      {"smiles": "N#C/C(=C\\c1ccc(-c2ccc(F)cc2)o1)C(=O)O", "inhibition": "9.25%"},
      {"smiles": "CCOc1ccc(Cl)cc1/C=C1/SC(=S)N(CCC(=O)O)C1=O", "inhibition": "-26.2%"},
      {"smiles": "COC(=O)CCS(=O)(=O)c1ccc(C(=O)O)cc1N", "inhibition": "-6.29%"},
      {"smiles": "Cc1nc2ccccc2n1CCc1noc(COc2ccccc2)n1", "inhibition": "9.51%"},
      {"smiles": "COc1ccc(CN2CCN(Cc3cccnc3)CC2)cc1OCc1ccccc1", "inhibition": "75.8% (active)"},
      {"smiles": "C/C(N)=C(/C#N)C(=O)COC(=O)c1c2c(nc3ccccc13)/C(=C/c1ccco1)CC2", "inhibition": "81.7% (active)"},
      {"smiles": "Cc1nc(CSc2ccc(-c3ccco3)nn2)cs1", "inhibition": "5.98%"},
      {"smiles": "COc1cc(CN2CCN(Cc3ccc(Cl)cc3)CC2)c([N+](=O)[O-])cc1OC", "inhibition": "65.5% (active)"},
      {"smiles": "O=C(c1cnn2c(C(F)(F)F)cc(-c3ccco3)nc12)N1CCN(C(c2ccccc2)c2ccccc2)CC1", "inhibition": "-6.87%"},
      {"smiles": "CCCCCc1ccc(-c2ccc(C(=O)Oc3ccc(-c4ccccc4)cc3)cc2)nc1", "inhibition": "3.19%"},
      {"smiles": "CCOc1cc(CN2CCN(Cc3cc(OC)cc(OC)c3)C(CCO)C2)ccc1OC", "note": "(stereo not drawn)", "inhibition": "0.98%"},
      {"smiles": "COC(=O)c1cccc(NC(=O)c2ccccc2NS(=O)(=O)c2ccc(C)cc2)c1C", "inhibition": "-6.07%"},
      {"smiles": "Cc1nc2sc(C(c3ccccc3Cl)N3CCC4(CC3)OCCO4)c(O)n2n1", "note": "(stereo not drawn)", "inhibition": "60% (active)"},
      {"smiles": "COc1ccc(CCN2CCC(c3nc(-c4ccc5c(c4)OCO5)no3)CC2)cc1OC", "inhibition": "7.81%"},
      {"smiles": "CCCN(CCC)C(=O)C(Cc1ccccc1)N1C(=O)C2C3C=CC(C3)C2C1=O", "note": "(stereo not drawn)", "inhibition": "-7.73%"},
      {"smiles": "Cc1cccc(N2C(=O)NC(=O)/C(=C\\c3ccc(C)o3)C2=O)c1", "inhibition": "2.19%"},
      {"smiles": "CC(C)C(=O)Nc1ccc(CN2CCOCC2)cc1", "inhibition": "1.55%"},
      {"smiles": "COc1cc(NC(=O)CSc2nnc(-c3ccoc3C)n2CC(C)C)cc(OC)c1", "inhibition": "9.5%"},
      {"smiles": "CC(=O)Nc1cccc(NC(=O)CSc2nc(C(C)(C)C)nc3ccccc23)c1", "inhibition": "16.8%"},
      {"smiles": "CC(=O)c1ccc(OCC(=O)N2CCOCC2)cc1", "inhibition": "-0.62%"},
      {"smiles": "COCc1nc2ccccc2n1CCc1noc(-c2ccco2)n1", "inhibition": "82% (active)"},
      {"smiles": "CCOC(=O)C(C)Oc1cccc2c(=O)n(CC(=O)Nc3ccc(C)c(Cl)c3)ccc12", "note": "(stereo not drawn)", "inhibition": "-3.54%"},
      {"smiles": "COc1ccc(OC)c(CN2CCN(Cc3ccccc3OC)CC2)c1", "inhibition": "65.1% (active)"},
      {"smiles": "Cc1cccc(OCCOCCN2CCC(C)CC2)c1C", "inhibition": "24.9%"},
      {"smiles": "COc1ccc(-n2nc(C(=O)N3CCC(C(N)=O)CC3)c3ccccc3c2=O)c(OC)c1", "inhibition": "11.6%"},
      {"smiles": "CC(C)c1ccc(NC(=O)CSc2nnc(CNC(=O)c3ccccc3)n2C)cc1", "inhibition": "14%"},
      {"smiles": "O=C1NC(=S)N(c2ccccc2)C(=O)/C1=C/c1ccc(N2CCCC2)o1", "inhibition": "1.33%"},
      {"smiles": "CCN(CC)C(=O)C1CCCN(Cc2ccc([N+](=O)[O-])cc2)C1", "note": "(stereo not drawn)", "inhibition": "27.7%"},
      {"smiles": "O=S(=O)(c1ccc(Cl)cc1)N1CCc2ccccc2C1", "inhibition": "10.1%"},
      {"smiles": "COc1ccc(S(=O)(=O)NCc2ccccc2OC)cc1Br", "inhibition": "9.71%"},
      {"smiles": "O=C(N/N=C/c1cc(Br)ccc1O)c1ccc(=O)[nH]n1", "inhibition": "80.2% (active)"},
      {"smiles": "CC(C)(C)NCCOCCOc1ccc(Cl)c(Cl)c1", "inhibition": "73.1% (active)"},
      {"smiles": "CCN(Cc1ccccc1)C(=O)c1cc2c(=O)n3cccc(C)c3nc2n1C", "inhibition": "-25.5%"},
      {"smiles": "O=C(NCc1ccccc1)N1CCN(c2ccc(-c3ccncc3)nn2)CC1", "inhibition": "-7.08%"},
      {"smiles": "COC(=O)c1c(OCCCN(C)C)cc(=O)n2c1CCN(C(=O)c1ccc(F)cc1)CC2", "inhibition": "-2.23%"},
      {"smiles": "N#C/C(=C/c1ccc(S(=O)(=O)c2ccc(Cl)cc2)cc1)c1nc2ccccc2[nH]1", "inhibition": "-16.9%"},
      {"smiles": "CCCCCNC(=O)COc1ccccc1C#N", "inhibition": "-3.44%"},
      {"smiles": "COCCCN1C(=O)c2cccc3c(C(=O)c4ccccc4)ccc(c23)C1=O", "inhibition": "64.3% (active)"},
      {"smiles": "CN1C(=O)c2ccc(NC(=O)c3c(F)cccc3F)cc2C1=O", "inhibition": "4.14%"},
      {"smiles": "CN(CCc1ccccn1)CC(=O)N1CCc2ccccc21", "inhibition": "93% (active)"},
      {"smiles": "c1ccc(OCCCCn2nnc(-c3ccncc3)n2)cc1", "inhibition": "10.3%"},
      {"smiles": "O=C1Nc2cc(C(=O)O)ccc2S/C1=C/c1ccccc1Cl", "inhibition": "2.94%"},
      {"smiles": "c1ccc(CN2CCC(N=C3NN=C(c4ccc5c(c4)OCCO5)CS3)CC2)cc1", "inhibition": "-10.7%"},
      {"smiles": "Cn1cnnc1SCC(=O)N1CCN(c2ccccc2)CC1", "inhibition": "1.28%"},
      {"smiles": "COc1ccc(-c2nc(C(=O)NC3CCN(Cc4ccccc4)CC3)cs2)cc1", "inhibition": "9.55%"},
      {"smiles": "Cc1ccc(C(C)(C)C)c(OCCCNCCO)c1", "inhibition": "18.8%"},
      {"smiles": "Cc1ccc2nc3sc(C(=O)N4CC(=O)Nc5ccccc54)c(N)c3cc2c1", "inhibition": "-4.39%"},
      {"smiles": "O=S(=O)(c1ccc(F)cc1)N1CCN(Cc2ccccc2C(F)(F)F)CC1", "inhibition": "59.6% (active)"},
      {"smiles": "CCCS(=O)(=O)N1CCN(c2ccc(C)nn2)CC1", "inhibition": "1.44%"},
      {"smiles": "CCOC(=O)c1cccc(NC(=O)COc2ccccc2Br)c1", "inhibition": "8.75%"},
      {"smiles": "CC1CCN(c2cc(NCC(=O)O)c3c4c(onc24)-c2ccccc2C3=O)CC1", "inhibition": "51.3% (active)"},
      {"smiles": "COc1cc(CN2CCC(O)CC2)cc(OC)c1OC", "inhibition": "20.4%"},
      {"smiles": "CC1CCCC(N2CCN(Cc3ccccc3Cl)CC2)C1", "note": "(stereo not drawn)", "inhibition": "63.2% (active)"},
      {"smiles": "COC(=O)c1ccc(C2Nc3c(C(=O)OC)cccc3C3C=CCC32)cc1", "note": "(stereo not drawn)", "inhibition": "4.19%"},
      {"smiles": "CC1(C(=O)O)NC(c2cc(Cl)cc(Cl)c2O)C2C(=O)N(c3ccccc3)C(=O)C21", "note": "(stereo not drawn)", "inhibition": "-2.7%"},
      {"smiles": "COc1ccccc1CN1CCN(c2ccccn2)CC1", "inhibition": "45.1%"},
      {"smiles": "Cc1nc2sccn2c1CN1CCC(C2(Cc3ccccc3)NC(=O)NC2=O)CC1", "note": "(stereo not drawn)", "inhibition": "-18.4%"},
      {"smiles": "O=C1c2ccccc2-c2ccc(-c3nc(-c4ccccc4)[nH]c3-c3ccccc3)cc21", "inhibition": "-1.27%"},
      {"smiles": "CC1CCN(S(=O)(=O)c2ccc(F)c(C(=O)Nc3cc(Cl)ccc3Cl)c2)CC1", "inhibition": "-3.2%"},
      {"smiles": "CCc1ccc(NC(=O)Nc2ccccc2)cc1", "inhibition": "7.42%"},
      {"smiles": "Oc1c(C(c2ccccc2Cl)N2CCOCC2)sc2nc(-c3ccco3)nn12", "note": "(stereo not drawn)", "inhibition": "11.9%"},
      {"smiles": "COc1ccc(/C=C/c2cc[n+](C)cc2)c(OC)c1", "inhibition": "-10.4%"},
      {"smiles": "Cc1ccc(Cl)c2sc(=NC(=O)CN3C(=O)c4ccccc4C3=O)n(C)c12", "inhibition": "14.4%"},
      {"smiles": "O=c1c2ccccc2nc(/C=C\\c2ccc(F)c(F)c2)n1-c1ccc(Cl)cc1[N+](=O)[O-]", "inhibition": "1.53%"},
      {"smiles": "COc1ccc(CN2CCN(Cc3cc(OC)ccc3OC)CC2)cc1", "inhibition": "76.4% (active)"},
      {"smiles": "Cc1ccc(/C=C2\\N=C(c3cccc(I)c3)OC2=O)cc1", "inhibition": "12.7%"},
      {"smiles": "O=C(Nc1ccc(-c2ccncc2)c(C(F)(F)F)c1)C1COc2ccccc2O1", "note": "(stereo not drawn)", "inhibition": "53.1% (active)"},
      {"smiles": "Cc1ccc(C2=NN3C(=N)/C(=C/c4ccc(-c5ccc(C(=O)O)cc5)o4)C(=O)N=C3S2)cc1", "inhibition": "3.4%"},
      {"smiles": "O=C(O)CN1C(=O)/C(=C\\c2cccc(C(=O)O)c2)SC1=S", "inhibition": "58.4% (active)"},
      {"smiles": "C=C(C)CN(CC)C(=O)C1CCN(Cc2cc(OC)ccc2OC)CC1", "inhibition": "33.5%"},
      {"smiles": "O=C(Nc1cccc(N2CCC(N(CC3CCC3)CC3CCCO3)CC2)c1)c1cccnc1", "note": "(stereo not drawn)", "inhibition": "21.5%"},
      {"smiles": "CCOc1ccccc1CN1CCN(Cc2cccnc2)CC1CCO", "note": "(stereo not drawn)", "inhibition": "8.25%"},
      {"smiles": "CCCN1CCC(N2CCN(c3cccc(Cl)c3)CC2)CC1", "inhibition": "15%"},
      {"smiles": "CC(C)c1ccc(C2/C(=C(/O)c3ccccc3)C(=O)C(=O)N2CCN(C)C)cc1", "note": "(stereo not drawn)", "inhibition": "57.4% (active)"},
      {"smiles": "Clc1ccc(-c2cc(NCCCn3ccnc3)ncn2)cc1", "inhibition": "14.7%"},
      {"smiles": "NS(=O)(=O)c1ccc(O)c2ccccc12", "inhibition": "13.7%"},
      {"smiles": "CC(=O)c1cccc(N2C(=O)c3ccc([N+](=O)[O-])cc3C2=O)c1", "inhibition": "4.17%"},
      {"smiles": "CCCNC(=O)Cc1ccc(-n2c(=O)c3ccccc3n(CC(=O)NC3CCCCC3)c2=O)cc1", "inhibition": "-13.8%"},
      {"smiles": "COc1cccc(N2CCN(Cc3cccs3)CC2)c1", "inhibition": "42.8%"},
      {"smiles": "O=S(=O)(c1ccc(F)cc1)N1CCN(CCCc2ccccc2)CC1", "inhibition": "43.8%"},
      {"smiles": "CCOc1ccccc1N(CC(=O)NC(C)(C)CC)C(=O)CCC(=O)Nc1nccs1", "inhibition": "-1.1%"},
      {"smiles": "O=C(Nc1cccc(O)c1)c1ccc2c(c1)C(=O)N(Cc1cccnc1)C2=O", "inhibition": "-1.4%"},
      {"smiles": "CN1CCN(CCCCOc2ccc(C#N)cc2)CC1", "inhibition": "1.14%"},
      {"smiles": "O=C(c1ccccc1)c1ccc(OCC(O)CNCC2CCCO2)cc1", "note": "(stereo not drawn)", "inhibition": "12.1%"},
      {"smiles": "COc1cccc(/C=N\\NC(=O)CN2CCN(C)CC2)c1", "inhibition": "-8.3%"},
      {"smiles": "CCOc1ccc(CN2CCN(Cc3ccc(OC)c(OCC)c3)CC2)cc1", "inhibition": "9.84%"}
    ]}
  ]
}
